# Pf growth 48h: P. falciparum growth inhibition at 48 hours (one generation); P. falciparum luciferase growth in erythrocytes, 48 h; Potency, µM (top dose mostly 28.7 µM), most hits filed as inhibitors; 310,000 tested, 5.9% active; AID 504832
#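 Erythrocytes infected with P. falciparum carrying an integrated firefly luciferase reporter (2% hematocrit, 0.1% parasitemia final) were exposed to compounds in RPMI 1640 with 0.5% Albumax at 37 C, 5% CO2. Growth inhibition was scored as reduced luminescence.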
# HCV inhibitor: HCV inhibition; Huh7.5.1 HCVcc-Cre infection, luciferase reporter, 44 h; Potency, µM (top dose mostly 41.8 µM), hits mostly inhibitors; 340,000 tested, 3.4% active
#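 Infectious HCV cell culture screen: compound-treated cells (1,000/well, pre-plated 4 h) are infected with HCVcc-Cre at roughly 0.5 moi and grown 44 h. Infection is quantified by luciferase signal after 15 min substrate incubation at room temperature.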
# Sm TGR inh: inhibitors of Schistosoma mansoni thioredoxin glutathione reductase. 360,000 tested, 3% active. purified TGR, DTNB reduction, TNB absorbance 405 nm. Potency, µM (series often up to 114 µM), most hits filed as inhibitors. Q962Y6; further: nearly all actives have a fitted effect of over 60% in size
#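 Kinetic colorimetric format: TGR-catalysed, NADPH-driven DTNB reduction monitored via TNB absorbance. Enzyme dispensed at 20 nM; compound exposure 15 min at room temperature before reaction start.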
# HCMV inh: blocks human cytomegalovirus replication; 410,000 tested, 4.5% active; activity change, negative = inhibition, % at 57.5 µM; AID 1259415; HFF cells, HCMV-luciferase reporter, 72 h; active compounds read low; in the data active means activity change below about -60%; inconclusive means no clear call, values can overlap the other calls; inactive means above about -39%
#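 Inhibition of viral replication was scored as loss of reporter luminescence in HFFs infected with HCMV-luciferase (MOI 1 PFU/cell) for 72 h; compounds tested at 2 doses, normalized to buffer and Salinomycin controls.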
# SARS PLP yeast: inhibitors of SARS-CoV papain-like protease in yeast; S. cerevisiae expressing SARS-CoV PLpro, growth rescue; Potency, µM (top dose mostly 32.9 µM), usual class: activators; 330,000 tested, 0.19% active; calls by dose curve; further: nearly all actives have a fitted effect of over 55% in size
# Pf growth 96h: P. falciparum growth inhibition at 96 hours | P. falciparum luciferase reporter growth, 96 h | AID 504834 | 320,000 tested, 6.9% active | Potency, µM (doses to about 28.7 µM), usual class: inhibitors
#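 Luminescence readout: decreased luciferase signal marks inhibited growth of reporter-expressing P. falciparum in infected red cells (2% hematocrit, 0.05% parasitemia final), exposed to compound two generations (96 h, 37 C, 5% CO2).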
# A number is an active result; 0 = inactive; ? = inconclusive; - = no result given; [ ] = another dose, or the depositor's remark. In the library only some 15% were active in any assay of this set; here they are far more common. Unless noted, the call rests on the fitted dose curve; in most records, active means well fitted curve in the direction sought with a large enough effect; inconclusive means small, poorly fitted or top-dose-only effect, or another doubt; inactive means no such curve, though single readings can be large; an effect the other way counts as inactive or inconclusive.
SMILES,Pf growth 48h,HCV inhibitor,Sm TGR inh,HCMV inh,SARS PLP yeast,Pf growth 96h
Cc1nn(C)c(C)c1CNC(=O)c1cc2n(n1)C(C(F)(F)F)CC(c1cccs1)N2 (configuration not stated),0,?,0,-68.5,0,7.38µM
CCOc1ccc(C(=O)N2CCN(c3ccccn3)CC2)cc1,0,0,0,0,0,0
Cc1ccccc1OCC(=O)Nc1nnc(COc2ccccc2)s1,-,0,-,-78.9,-,-
CC(=O)Nc1cccc(-c2csc(Nc3ccccn3)n2)c1,0,11.2µM,0,0,0,0
C=CCC(=O)N(CC)CC1CCCN(CCc2cccc(F)c2)C1 (configuration not stated),0,0,0,0,0,0
Cc1cccc(NC(=O)CN(C)C(C)C(=O)Nc2ccc(S(=O)(=O)N3CCCC3)cc2)c1C (configuration not stated),13µM,?,0,0,0,?
Cc1cc(NC(=O)CSc2nc3c([nH]c4ccccc43)c(=O)n2-c2ccccc2)no1,-,-,0,0,-,-
COc1ccc(-c2nnc(NC(=O)C3=COCCO3)o2)cc1,0,0,0,0,0,0
Oc1ccc(N=Cc2ccc(-c3cccs3)s2)cc1,?,0,22.4µM,0,0,?
CCc1nnc(NC(=O)CSc2nc3c(c(=O)n2CC)SC(C)C3)s1 (configuration not stated),?,?,0,0,0,0
CCN(CC(=O)Nc1cc(Cl)cc(Cl)c1)CC(=O)NC1CCS(=O)(=O)C1 (configuration not stated),-,0,-,0,0,-
FC(F)(F)c1ccc(N2CCN(Cc3ccc4c(c3)OCO4)CC2)nc1,0,0,0,-64,0,0
O=C(CN1CCN(C(=O)C2CCCO2)CC1)Nc1ccc(Cl)cc1 (configuration not stated),0,-,0,0,-,0
COc1ccccc1N1CCN(CCCNC(=O)C2CCCN(c3ncnc4c3nc3n4CCCCC3)C2)CC1 (configuration not stated),?,12.6µM,0,0,0,?
COc1cc(C(=S)N2CCOCC2)cc(OC)c1OS(=O)(=O)c1ccc(Cl)cc1,?,0,0,0,0,10µM
O=C(NCCCc1nc2ccccc2n1Cc1ccccc1Cl)c1ccco1,-,-,0,0,-,-
Cn1cnc2nc[nH]c2c1=O,-,0,-,0,-,-
Cc1cc[n+](Cc2ccccc2)c(N)c1,?,0,0,0,0,0
Cc1cc(C)cc(NC(=O)COC(=O)CN=C2NS(=O)(=O)c3ccccc32)c1,0,0,0,0,0,0
COc1ccc(-c2sc3ccccc3c2/C=C/c2ccc(N)cc2)cc1,-,?,-,0,0,-
CC(C)Oc1ncnc2c1[nH]c1ccccc12,?,?,0,?,0,?
CC(=O)Nc1cccc(-c2csc(Nc3cc(C)ccn3)n2)c1,0,?,0,0,0,0
O=C(CSc1nc2ccc(S(=O)(=O)N3CCOCC3)cc2[nH]1)N1CCOCC1,-,0,0,0,0,1.9µM
CCOCCc1nn2c(=O)cc(CSCC(=O)Nc3cc(C)cc(C)c3)nc2s1,0,0,0,-62,0,0
O=C(NCCCNC(=O)c1cccs1)c1cccs1,0,0,0,0,0,0
SMILES,Pf growth 48h,HCV inhibitor,Sm TGR inh,HCMV inh,SARS PLP yeast,Pf growth 96h
COc1ccc(N2CCN(Cc3nc4c(c(=O)[nH]c(=O)n4C)n3CC(C)C)CC2)cc1,-,-,0,0,-,-
COc1ccc(NC(=O)CSc2ccc(-c3sc(C)nc3C)nn2)cc1OC,?,?,0,0,0,13.1µM
COc1ccc(C(C)=O)cc1CSc1nc2ccccc2c(=O)n1-c1ccccc1C,12µM,?,0,0,0,2.3µM
CC(C)Cn1cc(C(=O)N2CCN(c3cccc(Cl)c3)CC2)c2c3ccccc3n(C)c2c1=O,-,-,0,?,-,-
Cc1ccc(N(C)C)cc1,-,-,-,0,-,-
Nc1cc(-c2cccc(F)c2)nn1S(=O)(=O)c1cccc2nsnc12,0,0,0,-101,0,1.7µM
CCCOc1ccc(CNC(=O)Cn2ncn3c(cc4sc(CC)cc43)c2=O)cc1,-,-,0,0,-,-
COc1ccccc1CNC(=O)C1CCCN(c2nnc(C)c3c(C)n(-c4ccccc4)nc23)C1 (configuration not stated),-,-,0,0,-,-
CC(=O)c1ccc(NC(=O)CSc2nnc3ccc(-c4ccc(Cl)cc4)nn23)cc1,-,-,0,0,-,-
CC(C)(C)c1ccc(C(=O)N2CCCN(C(=O)c3ccc(C(C)(C)C)cc3)CC2)cc1,0,0,0,0,0,0
CC(=O)c1ccc(NC(=O)c2ccc(-c3nc(CSc4ccccc4)c(C)o3)cc2)cc1,-,-,?,-76,-,-
CC(=O)Nc1cccc(-c2csc(NCc3ccccc3)n2)c1,?,0,0,0,0,10.4µM
Cc1ccccc1Cn1c(CN2CCC(C(=O)NCCN(C)C)CC2)cc2ccccc21,-,-,0,?,-,-
Brc1cccc(Cn2c(-c3cncs3)nc3ccccc32)c1,10.4µM,?,0,0,0,8.28µM
ClCCNc1nc2ccc(Cl)cc2[nH]1,0,0,0,0,0,0
Cc1ccc(-n2c(-c3ccccc3)c[n+]3c2CCc2ccccc2-3)c(C)c1,0.928µM,?,0,-96.9,0,0
CCOC(=O)c1c(/N=C/c2ccc(C)cc2O)sc2c1CCC2,0,?,0,0,0,0
O=C(NCCc1cccs1)C(c1ccccc1)c1ccccc1,0,0,?,0,0,11.7µM
O=C(Nc1cccc(C(=O)N2CCN(c3cccc(Cl)c3)CC2)c1)c1nsc2ccccc12,-,-,0,0,-,-

# Screens (PubChem BioAssay)
